Tg IFNy HTS: inhibitors of Toxoplasma gondii growth with IFN-gamma | 3.8% of 69,000 active | Toxoplasma gondii growth in IFN-gamma-treated host cells; hits give low values | activity change, negative = inhibition, % (concentration not given with the values); in the data active means activity change below about -70%, passing the limit was not always enough;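 further: host cells are HeLa cells infected with Toxoplasma gondii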
Of the large screens only hits and unclear results are named; the others gave an inactive call. The sample as a whole holds a higher share of hits than the screen did.

O=C(NCCc1csc2c1CCCC2)c1cn(CC2CCCNC2)nn1 (centres undefined)	Tg IFNy HTS -78
CN1C[C@H](NC(=O)Cn2cnc3ccccc3c2=O)C[C@H]1CO	none
CCN1CCN(C(=O)c2cn[nH]c2C)CC(Cc2ccc(-c3cccs3)cc2)C1=O (centres undefined)	none
COc1ccc(-n2c(=O)c(C(=O)NC3CCCC3)c(O)c3cccnc32)cc1	none
C[C@@H]1CN([C@H](C)CO)C(=O)c2c(c3ccccc3n2C)-c2ccccc2CO[C@@H]1CN(C)S(=O)(=O)c1ccc([N+](=O)[O-])cc1	none
CS(=O)(=O)c1ccc(CC(=O)O)cc1	none
CN(Cc1ccccc1)C1(C(=O)NCCc2ccncc2)Cc2ccccc2C1	none
COc1cccc2c1OCC(C(=O)N1C[C@@H]3[C@@H]4CC[C@@H](C4)[C@@H]3C1)C2 (some centres undefined)	none
COc1ccc(NC(=O)CN2C(=O)CCc3cc(S(=O)(=O)N4CCCCC4)ccc32)cc1OC	none
COc1ccc(CNC(=O)Cn2ncc3c(N4CCCCCC4)ncnc32)cc1OC	none
CCOc1ccc(CNC(=O)c2nc(Nc3ccccc3)c3ccccc3n2)cc1	none
COc1ccc(-c2nc(C)c(CCNS(=O)(=O)c3ccc(-c4ccccc4)cc3)s2)cc1OC	Tg IFNy HTS -118
O=C(c1cccc(F)c1)N1CCc2c([nH]c3ccccc23)C1c1ccc(F)cc1 (centres undefined)	none
CCOC(=O)C1(Cc2cc(-c3ccccc3C)no2)CCN(Cc2ccccn2)CC1	Tg IFNy HTS -77
C=C(C)CN(C)C(=O)[C@@H]1C[C@H](N)CN1C	none
CC(c1ccc(-c2cc(C(=O)NC3CC3)ccn2)cc1)N1CCOCC1 (centres undefined)	none
Cc1cc2cc(NC(=O)CNC(=O)c3nc4ncccn4n3)cc(Cl)c2o1	none
CCNC(=O)c1nc(-c2ccc(Cl)cc2)n2c1CCCCC2	none
COc1ccc2cc(-c3cc(-c4cc(Cl)cc(Cl)c4)nn3[C@@H](C)c3ccc(C(=O)NCCC(=O)O)cc3)ccc2c1	Tg IFNy HTS -73
Cc1ccsc1CN(C)C(=O)c1cc(Cn2ccnc2C(C)C)[nH]n1	none
Cc1ccc(SCCC(=O)c2ccc(Cl)cc2)cc1	none
Cc1ccc(S(=O)(=O)Nc2ccc3c(c2)C(=O)N([C@@H](C)CO)C[C@H](C)[C@H](CN(C)Cc2ccc(C(F)(F)F)cc2)O3)cc1	none
Cc1cc2nc(C)c(CCC(=O)Nc3ncc(-c4ccccc4)n3C)c(C)n2n1	none
O=c1cc(CCn2cnc(-c3ccccc3)c2-c2cccc3cccnc23)nc[nH]1	none
CCN(CC)c1ncnc2c1cnn2CC(=O)NCc1ccc(F)cc1	Tg IFNy HTS -94.0
Cn1ccnc1C(NC(=O)c1cn2c(n1)CNCC2)C1CC1 (centres undefined)	none
Cc1ccc(Cn2c(CN3CCC(C(=O)N4CCCC4)CC3)cc3ccccc32)cc1	none
OCc1cc(-c2ccc(-c3ccn[nH]3)cc2)ccn1	none
CN(C)S(=O)(=O)CCNC(=O)C(=O)N1CCc2ccccc21	none
CN(C)S(=O)(=O)c1ccc2c(c1)cc(C(=O)NC1CCCCCCC1)n2Cc1ccncc1	Tg IFNy HTS -74
CSc1ccccc1NC(=O)CCC(=O)N1CCCN(C(=O)C2CC2)CC1	none
CN(C)C(=O)c1ccn(-c2ccc3ccc(-c4cnn(C)c4)cn23)n1	none
Clc1ncnc2sc(-c3ccccc3)cc12	none
COC(=O)c1cc2n(n1)CCCN(C(=O)c1c(C)nc3sccn13)C2	none
CCC(C)NC(=O)c1nc(-c2ccc(C)cc2)n2c1CCCCC2 (centres undefined)	Tg IFNy HTS -92
O=C(c1cccc2cc[nH]c12)N1CCOC(C(F)(F)F)C1 (centres undefined)	none
c1coc(CN2CC3CC(C2)CN(CC2CCOC2)C3)c1 (centres undefined)	none
C[C@H]1CCCCO[C@@H](CN(C)C(=O)C2CCCCC2)[C@@H](C)CN([C@@H](C)CO)C(=O)c2cc(NS(=O)(=O)c3ccccc3)ccc2O1	none
CC1Cc2cc(-c3nccn3CCN3CCNC3=O)ccc2O1 (centres undefined)	none
Cc1ccc(NC(=O)N2CCC(c3nc(C(=O)N4CCCC4)c(C)o3)CC2)c(C)c1	Tg IFNy HTS -77
CO[C@H]1CCN(Cc2c(C)noc2C)[C@H]2CN(Cc3cccnc3)C[C@@H]12	none
Cc1oc(-c2ccc(C(=O)NCc3cccc(F)c3)cc2)nc1CN1CCc2ccccc21	none
COc1ccc2c(c1)c(CN(C)Cc1n[nH]c3c1CCCC3)cn2C(C)C	none
COc1cccc(NC(=O)Nc2ccc3c(c2)C(=O)N(C)C[C@H](OC)[C@H](C)CN[C@H](C)CO3)c1	none
O=C(NCCc1csc(-c2ccc(F)cc2)n1)C(=O)Nc1cccc(F)c1	none
Cc1ccc(C(C)NC(=O)c2cccc(NCc3sccc3C)c2)nc1 (centres undefined)	none
CCC(=O)N1CCCC(C2C(=O)Nc3ccccc32)C1 (centres undefined)	none
O=C(CC1CC1)N1CC[C@H](O)[C@@H]1Cc1ccncc1	none
Cc1ccc(C2c3[nH]c4ccccc4c3CCN2C(=O)C2CC2)cc1 (centres undefined)	none
Cc1nc(-c2ccc(Cl)cc2)sc1CCNC(=O)c1ccccc1F	none
Cc1nc(CN(C)C(=O)C2CCCN(c3ccccn3)C2)no1 (centres undefined)	none
CCOC(=O)c1cc(C)nc2c1c(=O)n(Cc1nc(-c3ccc(OC)c(OC)c3)oc1C)c(=O)n2C	none
O=C(CC1CC1)N1CC[C@@H](O)[C@@H]1Cc1ccncc1	none
CS(=O)(=O)N1CCC2(CC1)OCCN(c1ncccn1)c1ccccc12	none
CCCCNc1nc(-c2nnc(-c3ccc(C)cc3)o2)nc2ccccc12	none
Cn1c(Nc2ccc(C(F)(F)F)cc2)nc2cc(Oc3ccnc(-c4ncc(C(F)(F)F)[nH]4)c3)ccc21	Tg IFNy HTS -73
O=C(c1ccc(Cl)s1)N1CCC2(CC1)Nc1cccnc1NC2=NC1CCCC1	none
CC(C)C(C)NC(=O)c1ncn2c1CN(CC1CC1)S(=O)(=O)c1ccccc1-2 (centres undefined)	none
COc1cccc(-c2nccc(C3CCCN3C(=O)c3ccc4ncccc4c3)n2)c1 (centres undefined)	none
Cc1nc(SCc2cc(=O)[nH][nH]2)c2oc3ccccc3c2n1	none
O=S(=O)(Nc1ccc(F)c(Cl)c1)c1ccccc1Oc1ccc(Cl)cc1Cl	none
COc1ccc(CN(CCN(C)C)c2ccccn2)cc1	none
O=S(=O)(CC(O)CS(=O)(=O)c1ccc(Br)cc1)c1ccccc1 (centres undefined)	none
CCOc1cc(CCC(=O)N2CCc3[nH]c4c(Cl)cccc4c3C2)on1	none
COCC1CN(S(=O)(=O)c2cn(C)cn2)Cc2c1cnn2C (centres undefined)	none
COc1ccc(-c2ccccc2[C@H]2[C@@H](C#N)N(C(=O)NC(C)C)[C@H]2CO)cc1	none
Cn1nc(CN2CCCC2=O)c2c1CNC2	none
C[C@@]1(O)[C@H](O)[C@@H](CO)O[C@H]1n1cnc2c(NC3CCCC3)nc(Cl)nc21	none
CN(C)C(=O)C1(Cc2cccc(-c3ccccc3)c2)CN(C(=O)CCn2cnnn2)CCO1 (centres undefined)	none
COc1ccc(-c2nc(-c3cc4cccc(OC)c4oc3=O)cs2)cc1	none
CCOCC1CN(C(=O)c2ccccc2F)Cc2cnn(CC3CC3)c21 (centres undefined)	none
COc1cc(-c2ncn(/C=C\C(=O)OC(C)C)n2)cc(C(F)(F)F)c1	Tg IFNy HTS -85
CN(C)CCN1C2(CCN(C(=O)c3ccno3)C2)c2ccccc2S1(=O)=O (centres undefined)	none
CCN1c2cc(C)ccc2-n2cccc2C12CCN(C(=O)Nc1cccc(F)c1)CC2	Tg IFNy HTS -85
CCc1cn[nH]c1C1CCCN(C(=O)c2cccc(-n3cnnc3)c2)C1 (centres undefined)	none
Cc1cnc(Nc2cccc(C3CCCN3C(=O)CCOc3ccccc3C)n2)s1 (centres undefined)	none

Compound activity (PubChem BioAssay)
